# Source: PubChem BioAssay
# VDR inhibitor: vitamin D3 receptor (human) inhibition | VDR-SRC2-3 peptide fluorescence polarization, 2 h | 400,000 tested, 0.93% active | Potency, µM, for the others: max response, negative = inhibition, hits mostly inhibitors | AID 504847 | P11473
# Target sequence (P11473 whole entry, looked up): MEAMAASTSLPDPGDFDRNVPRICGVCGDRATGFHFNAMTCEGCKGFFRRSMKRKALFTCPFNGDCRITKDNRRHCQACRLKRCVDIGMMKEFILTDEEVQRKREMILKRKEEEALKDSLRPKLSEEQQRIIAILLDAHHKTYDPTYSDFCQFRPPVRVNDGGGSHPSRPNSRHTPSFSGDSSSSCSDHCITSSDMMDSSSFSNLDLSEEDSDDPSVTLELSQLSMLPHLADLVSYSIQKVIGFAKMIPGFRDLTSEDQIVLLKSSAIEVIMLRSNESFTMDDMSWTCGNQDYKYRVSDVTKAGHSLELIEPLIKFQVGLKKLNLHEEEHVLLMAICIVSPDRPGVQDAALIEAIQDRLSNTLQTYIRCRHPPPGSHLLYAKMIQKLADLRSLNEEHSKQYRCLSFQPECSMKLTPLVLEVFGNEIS
#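 Measured by FP: displacement of SRC2-3 coactivator peptide from VDR by library compounds, following a two-hour ambient incubation.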
# PLK1 PBD block: PLK1 (human) polo-box domain binding inhibition; 360,000 tested, 2.8% active; Plk1 PBD binding of FITC phosphopeptide, fluorescence polarization; Potency, µM, inactives show max response, negative = inhibition, hits mostly inhibitors; P53350; note: series mostly up to about 57 µM; nearly all actives have a fitted effect of over 65% in size
# TDP1 cell CPT: growth inhibition of DT40 Tdp1-/-;hTDP1 cells with camptothecin (screen for TDP1 inhibitors); chicken DT40 Tdp1-/-;hTDP1 cells + 20 nM CPT, ATP luminescence, 48 h; Potency, µM (titrated, usually from 46.2 µM), for the others: top-dose activity change, negative = growth inhibition, most hits filed as inhibitors; 420,000 tested, 12% active; note: nearly all actives have a fitted effect of over 55% in size
#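 Chicken DT40 Tdp1-/- cells stably complemented with human TDP1 were seeded at 400 cells/well in medium containing 20 nM camptothecin, exposed to pin-transferred compounds, and grown at 37 °C for at least 48 hr. Viability was read as ATP luminescence.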
# GCN5L2 inh: GCN5L2 (KAT2A) acetyltransferase inhibition; AID 504327; 390,000 tested, 0.21% active; Potency, µM (doses to about 58.9 µM), without a hit: at the highest dose activity change, negative = inhibition, most hits filed as inhibitors; GCN5L2 HAT assay, ThioGlo1 CoA-SH fluorescence
#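 Fluorescence readout, Ex340nm/Em540nm: ThioGlo1 (50uM final) reacts with free CoA thiol released as 20nM GCN5L2 acetylates H3(1-25) peptide (75uM) using acetyl-CoA (70uM). Compound and enzyme sat 15 min beforehand; 20 min room-temperature reaction.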
# TDP1 block: inhibitors of human tyrosyl-DNA phosphodiesterase TDP1; 350,000 tested, 0.28% active; recombinant TDP1, AlphaScreen DNA substrate cleavage; AID 485290; Potency, µM (series often up to 130 µM), for the others: top-dose activity change, negative = inhibition, most hits filed as inhibitors; Q9NUW8; note: nearly all actives have a fitted effect of over 40% in size
#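 Compounds were preincubated with Tdp1 (1 nM final) for 15 min at room temperature before substrate (15 nM final) started a 5 min reaction; beads (10 ug/ml final) were then added for 10 min before AlphaScreen detection.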
# DT40 TDP1 no CPT: qHTS for Inhibitors of human tyrosyl-DNA phosphodiesterase 1 (TDP1): qHTS in cells in absence of CPT. DT40 Tdp1-/- hTDP1 cells, no CPT, ATP luminescence, 48 h. Potency, µM (highest dose often 46.2 µM), for inactives: top-dose activity change, negative = growth inhibition, hits mostly inhibitors. 420,000 tested, 15% active. AID 686978, 2013; note: nearly all actives have a fitted effect of over 55% in size
#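 Stably hTDP1-transfected Tdp1-null chicken DT40 cells were treated with library compounds minus camptothecin and grown for at least 48 hr at 37 °C, after which cellular ATP was quantified by luminescence.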
# Numbers without * were called inactive; ? = inconclusive; . = no result shown; [ ] = another dose, or the depositor's remark. Compounds with a hit are over-represented: about 18% of the library has one in this group of screens. Calls come from the whole dose curve; as a rule, active = well fitted curve in the direction sought with a large enough effect; inconclusive = small, poorly fitted or top-dose-only effect, or another doubt; inactive = no such curve, though single readings can be large; an effect the other way counts as inactive or inconclusive. % is set by controls: 0 for no effect and ±100 for the full control effect; potency is the fitted concentration of half-maximal effect.
SMILES,VDR inhibitor,PLK1 PBD block,TDP1 cell CPT,GCN5L2 inh,TDP1 block,DT40 TDP1 no CPT
COc1ccc(Cc2nnc(N/N=C/c3ccc(Br)cc3)[nH]c2=O)cc1OC,2%,-5%,-1%,1%,3%,2%
CCOc1ccccc1NC(=O)CN(C)S(=O)(=O)c1ccc2nc(C)sc2c1,-6%,.,-6%,0%,0%,-28%
CC1=CC(C)(C)N(S(=O)(=O)c2ccc(F)cc2)c2ccc(C)cc21,-5%,1%,?,-7%,-2%,5.8µM*
Cc1ccccc1CN1CCC(CNC(=O)C2CCCN(c3ncnc4c3nc3n4CCCCC3)C2)CC1 (stereo not given),7%,-1%,?,-8%,7%,?
Cc1ccc(SCc2cc(=O)[nH]c(Nc3nc(C)c4cccc(C)c4n3)n2)cc1,13%,-3%,?,-10%,0%,16µM*
COc1ccccc1N1CCN(c2nc(CNC(=O)c3ccc(C)c(C)c3)nc3ccccc23)CC1,.,.,0%,.,.,-29%
O=C(O)c1ccc(CN2C(=O)c3cccc4c([N+](=O)[O-])ccc(c34)C2=O)cc1,2%,?,15µM*,-6%,.,16µM*
Cc1cccc(NC(=O)/C(C#N)=C/c2cccc([N+](=O)[O-])c2)n1,?,27µM*,-5%,-1%,.,-23%
Cc1ccc(-c2nn(C)c(=O)c3ccccc23)cc1S(=O)(=O)N1CCCC1,7%,4%,15µM*,-4%,4%,?
CC(=O)Oc1cccc(N2C(=O)c3cccc4c([N+](=O)[O-])ccc(c34)C2=O)c1,-13%,?,2.3µM*,-2%,.,2.9µM*
CCOc1ccc(OCC)c(NC(=O)c2cnn(-c3ccc(F)cc3)c2C2CCN(C(=O)OC(C)(C)C)CC2)c1,-7%,.,?,-20%,-3%,?
COc1cccc2[nH]c3c(N4CCN(Cc5ccc6c(c5)OCO6)CC4)ncnc3c12,.,.,.,-2%,9%,.
COc1ccc(NC(=O)C(CCS(C)(=O)=O)NC(C)=O)cc1 (stereo not given),-16%,-23%,-4%,-19%,1%,-3%
Cc1nc2ccccn2c1C(=O)N/N=C/c1cc(C)n(-c2ccc(Cl)cc2)c1C,-2%,0%,16µM*,-7%,7%,15µM*
O=C(CC1CS(=O)(=O)CC1CC(=O)Nc1ccc2c(c1)OCCO2)Nc1ccc2c(c1)OCCO2 (stereo not given),?,-29%,-17%,-3%,7%,-24%
O=C(NCc1ccncc1)C1Cc2c(-c3ccc4c(c3)OCO4)ccnc2O1 (stereo not given),.,-13%,?,.,.,13µM*
O=C(Nc1ccc(N2CCN(C(=O)c3ccco3)CC2)cc1)c1ccc(F)cc1,-2%,-4%,?,-1%,2%,21µM*
Cc1ccc(N2CCN(C(=O)CCS(=O)(=O)c3cc4c(cc3Cl)NC(=O)CO4)CC2)c(C)c1,6%,.,23µM*,-9%,5%,21µM*
CC(C)NCCCCOc1ccc(Br)cc1Cl,-6%,-14%,23µM*,-14%,6%,18µM*
CCc1ccc(NC(=O)Cn2c(-c3cncs3)nc3ccccc32)cc1,6%,.,?,-8%,7%,15µM*
Cc1ccc(OCCCn2c(CCNC(=O)C3CCCCC3)nc3ccccc32)c(C)c1,17%,.,?,-1%,0%,?
Cc1ccccc1Cn1c(SCc2ccc(C(=O)NC3CCCCC3)cc2)nc2ccncc21,11%,.,23µM*,-5%,4%,?
CC/C=C\C[C@H](O)/C=C/C=C\C/C=C\C/C=C\CCCC(=O)O,8%,.,.,.,7%,.
CCCCCC(=O)O[C@]1(C(C)=O)CC[C@H]2[C@@H]3CCC4=CC(=O)CC[C@]4(C)[C@H]3CC[C@@]21C,?,-1%,26µM*,-7%,4%,18µM*
CCN1CCn2c3c(c4cc(C)ccc42)CCCC31 (stereo not given),-11%,-14%,?,-7%,1%,23µM*
SMILES,VDR inhibitor,PLK1 PBD block,TDP1 cell CPT,GCN5L2 inh,TDP1 block,DT40 TDP1 no CPT
COc1cccc(NC(=O)c2ccc(N3C(=O)C4CCC(C)CC4C3=O)cc2)c1 (stereo not given),7%,-13%,-30%,.,.,?
COc1ccc(S(=O)(=O)N(Cc2ccccc2)c2ccccc2C(=O)Nc2ccccc2C(=O)NCc2ccco2)cc1,8%,6%,?,-8%,2%,5.8µM*
Cc1ccc(C(=O)Nc2ccccc2C(=O)N2CCCC(C)C2)cc1 (stereo not given),-10%,0%,1%,-2%,1%,-5%
CC1=C(C(=O)N(C(C)C)C(C)C)CC(CC(=O)NC(c2ccccc2)c2ccccc2)C(=O)N1Cc1ccc(F)cc1 (stereo not given),.,5%,?,.,.,?
O=C(Cc1ccccc1)NNS(=O)(=O)c1ccccc1[N+](=O)[O-],2%,0%,-4%,-2%,-10%,22%
CCn1nnnc1SCC(=O)N(C1CCCCC1)C1CCCCC1,0%,-1%,10µM*,-8%,0%,11µM*
CCN1CCN(c2ncnc3c2c(-c2ccccc2)cn3-c2ccc(F)cc2)CC1,13%,-5%,?,-7%,1%,?
O=C(CCS(=O)(=O)c1ccc(F)cc1)Nc1nc(-c2ccncc2)cs1,?,12µM*,13µM*,-25%,6%,9.2µM*
C[C@H](CO)N1C[C@H](C)[C@@H](CN(C)C(=O)CC2CC2)Oc2cc(Br)ccc2S1(=O)=O,.,-9%,?,.,.,21µM*
CC(C)N(Cc1ccccc1)C(=O)C1CCCN(c2ncnc3c2nc2n3CCCCC2)C1 (stereo not given),4%,1%,?,-16%,3%,18µM*
Nc1nc(-c2ccccn2)nc(N)c1Cc1c(F)cccc1Cl,14%,-2%,1.8µM*,-5%,12%,1.5µM*
CC(=O)OC[C@@H]1O[C@H](C/C=N\O[C@@H](C)c2cn([C@H](CO)Cc3ccccc3)nn2)C=C[C@@H]1OC(C)=O,.,.,.,.,2%[21 µM],.
CCCCCCCCCCCCC/C=C/[C@@H](O)[C@H](CO)NC(C)=O,7%,.,-15%[4.12 µM],-13%,5%,?
Cc1ccccc1NC(=S)NC(NC(=O)c1ccccc1C)C(Cl)(Cl)Cl (stereo not given),1%,-9%,?,5%,-6%,21µM*
CN(C(=O)COc1cc(=O)n(C)c2ccccc12)c1cccc(Cl)c1,-22%,-23%,?,-4%,4%,?
NC(=O)c1ccc(N2CCN(S(=O)(=O)c3cccs3)CC2)c([N+](=O)[O-])c1,-6%,-11%,8.2µM*,-3%,3%,3.7µM*
COc1ccccc1NC(=O)CN1CCN(c2ccccc2F)CC1,27%,-16%,21µM*,-3%,-1%,?
Cc1ccc(NC(=O)CN2C(=O)COc3ccc(S(=O)(=O)NC4CCCC4)cc32)c(Cl)c1,12%,.,-26%,-11%,9%,?
